Screening results deposited in PubChem by National Center for Advancing Translational Sciences (NCATS).
FEN1 inh-1 = human FEN1 inhibition | Potency, µM (titrated, usually from 114 µM), without a hit: top-dose activity change, negative = inhibition, most hits filed as inhibitors | P39748 | actives 0.35% (n = 390,000) | AID 588795 | Recombinant FEN1 flap cleavage, fluorescence, 15 min; further: on the % scale 0 is the no-effect control and ±100 the full control effect; nearly all actives have a fitted effect of over 65% in size
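Reaction started by adding substrate (50 nM final) to 10 nM enzyme after 15 min room-temperature compound preincubation. Reads at 0 and 15 min, with data normalized and fitted to a four-parameter Hill equation.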
WRN helicase inh-1 = WRN helicase (human) inhibition. WRN helicase unwinding, fluorescent forked duplex, kinetic. Potency, µM (doses to about 114 µM), without a hit: at the top dose activity change, negative = inhibition, hits mostly inhibitors. actives 0.46% (n = 360,000). AID 651768; further: on the % scale 0 is the no-effect control and ±100 the full control effect; nearly all actives have a fitted effect of over 55% in size
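Kinetic red-fluorescence monitoring (525/598 nm) tracks WRN helicase activity after 100 nM fluorophore-quencher forked duplex and 2 mM ATP are added to 20 nM enzyme pretreated 15 min at room temperature with compound.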
POLH inh = blocks human DNA polymerase eta activity; Q9Y253; recombinant Pol eta, fluorescent DNA replication assay; Potency, µM (doses to about 114 µM), for the others: at the highest dose activity change, negative = inhibition, usual class: inhibitors; actives 1.2% (n = 390,000); further: on the % scale 0 is the no-effect control and ±100 the full control effect
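Pol eta at 10 nM preincubated with compounds 15 min at room temperature; reaction started with fluorescent substrate (50 nM final) and read kinetically at 0 and 10 min.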
POLB inh = blocks human DNA polymerase beta activity. Pol beta primer extension/strand displacement, fluorescence kinetic. AID 485314. Potency, µM (series often up to 114 µM), for the others: at the highest dose activity change, negative = inhibition, most hits filed as inhibitors. P06746. actives 1.3% (n = 340,000); further: on the % scale 0 is the no-effect control and ±100 the full control effect
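Human Pol beta at 10 nM; strand-displacement substrate 50 nM final. Compound exposure 15 min at room temperature before start, reaction 10 min at room temperature.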
POLI inh = DNA polymerase iota (human) inhibition. Q9UNA4. Pol iota fluorescent replication assay, 10 min. Potency, µM (top dose mostly 115 µM), inactives show at the highest dose activity, negative = inhibition, usual class: inhibitors. actives 1% (n = 390,000)
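Pol iota at 10 nM preincubated 15 min with compounds at room temperature; reaction started with fluorescent substrate, 50 nM final. Fluorescence read kinetically at 0 and 10 min; buffer-only wells as negative control.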
POLK inh = DNA polymerase kappa (human) inhibition. purified Pol kappa, fluorescent DNA synthesis assay, 10 min. AID 588579. Potency, µM (series often up to 107 µM), without a hit: at the highest dose activity, negative = inhibition, most hits filed as inhibitors. actives 0.53% (n = 400,000); further: on the % scale 0 is the no-effect control and ±100 the full control effect
Target sequence (Q9UBT6 whole entry, looked up): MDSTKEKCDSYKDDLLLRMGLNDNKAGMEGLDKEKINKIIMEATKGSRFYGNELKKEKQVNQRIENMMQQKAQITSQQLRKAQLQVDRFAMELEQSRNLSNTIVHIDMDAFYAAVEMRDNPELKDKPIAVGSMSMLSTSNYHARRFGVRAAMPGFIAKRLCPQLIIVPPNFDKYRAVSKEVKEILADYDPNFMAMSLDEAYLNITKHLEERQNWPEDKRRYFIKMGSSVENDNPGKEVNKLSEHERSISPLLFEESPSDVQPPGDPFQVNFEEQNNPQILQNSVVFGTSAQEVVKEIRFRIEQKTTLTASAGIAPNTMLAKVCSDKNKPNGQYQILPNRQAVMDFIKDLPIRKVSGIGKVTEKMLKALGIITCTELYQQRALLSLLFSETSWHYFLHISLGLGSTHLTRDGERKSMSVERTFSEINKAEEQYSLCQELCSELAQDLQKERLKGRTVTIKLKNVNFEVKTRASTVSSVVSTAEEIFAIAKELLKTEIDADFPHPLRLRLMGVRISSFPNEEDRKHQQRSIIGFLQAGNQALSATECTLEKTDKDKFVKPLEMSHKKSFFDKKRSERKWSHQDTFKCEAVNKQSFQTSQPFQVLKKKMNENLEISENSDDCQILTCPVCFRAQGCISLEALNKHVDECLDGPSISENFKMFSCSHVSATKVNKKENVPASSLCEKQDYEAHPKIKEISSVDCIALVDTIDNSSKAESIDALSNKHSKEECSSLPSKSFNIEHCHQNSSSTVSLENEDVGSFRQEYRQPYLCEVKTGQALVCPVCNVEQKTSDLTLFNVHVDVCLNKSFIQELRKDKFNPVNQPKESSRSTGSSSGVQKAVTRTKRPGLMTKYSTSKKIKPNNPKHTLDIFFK
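10 nM Pol kappa was preincubated with compounds for 15 min at room temperature. Reaction started with 50 nM (final) substrate. Fluorescence read kinetically at 0 and 10 min.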
FEN1 inh-2 = confirmation of human FEN1 inhibitors; shares compounds with FEN1 inh-1; FEN1 flap cleavage, TAMRA/BHQ2 fluorogenic DNA substrate; Potency, µM, actives largely listed as inhibitors; actives 79% (n = 880); AID 720498; further: nearly all actives have a fitted effect of over 60% in size
WRN helicase inh-2 = confirmation of human WRN helicase inhibitors | shares compounds with WRN helicase inh-1 | WRN helicase DNA unwinding, fluorescence kinetic | Potency, µM (series often up to 57.1 µM), inactives show at the highest dose activity, negative = inhibition, hits mostly inhibitors | actives 63% (n = 610) | AID 720497; further: nearly all actives have a fitted effect of over 65% in size
TO displacement = binds DNA, flagged in WRN inhibitor counterscreen; shares compounds with WRN helicase inh-1; thiazole orange DNA binding displacement, fluorescence; Potency, µM (series often up to 57.1 µM), for inactives: at the highest dose activity change, negative = inhibition, actives largely listed as inhibitors; actives 10% (n = 610);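 further: drop in dye fluorescence marks compound binding to DNA; on the % scale 0 is the no-effect control and ±100 the full control effect; nearly all actives have a fitted effect of over 60% in size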
BLM counter = blocks human BLM helicase in WRN counterscreen | shares compounds with WRN helicase inh-1 | Recombinant BLM helicase DNA unwinding, red fluorescence | Potency, µM (series often up to 57.1 µM), for inactives: top-dose activity change, negative = inhibition, usual class: inhibitors | actives 60% (n = 610) | AID 720503; further: nearly all actives have a fitted effect of over 60% in size
* marks the source's active call; other numbers are inactive results; ? = inconclusive; / = no result given; [ ] = dose if it differs, or a comment. Most compounds without a hit are left out; they make up all but 2.4% or so of the library. The call rests on the fitted dose curve; in most records, active means well fitted curve in the direction sought with a large enough effect; inconclusive means small, poorly fitted or top-dose-only effect, or another doubt; inactive means no such curve, though single readings can be large; an effect the other way counts as inactive or inconclusive. Potency means the concentration at half of the fitted maximal effect.

SMILES	FEN1 inh-1	WRN helicase inh-1	POLH inh	POLB inh	POLI inh	POLK inh	FEN1 inh-2	others
COc1cc2nc(NCCCN3CCN(C)CC3)n3nc(-c4ccccc4)nc3c2cc1OC	20µM*	12µM*	?	25µM*	?	?	12*	WRN helicase inh-2=12µM*;TO displacement=-29%;BLM counter=-5%
COc1cc(NC(=O)c2ccnc(N)c2)cc(C(=O)Nc2cccc(C(F)(F)F)c2)c1	?	5%[11.6 µM]	-12%	0%	?	-3%	/
COc1ccc2c(c1)c(/C=C/c1cc[n+](C)cc1)cn2C	?	-36%	-15%	89µM*	?	-19%	43*
O=C(CSc1cccc(C(F)(F)F)c1)NC(=O)NCc1ccco1	-19%	?	-25%	?	?	?	/
Cc1ccc(CNC(=O)c2cc(=O)c3cc(C)c(C)cc3o2)cc1	7%	/	-14%	?	11%	16%	/
COc1cccc(C2c3c(ncn(CCCN4CCOCC4)c3=N)Oc3ccc4ccccc4c32)c1 (stereo unspecified)	/	/	/	/	/	/	38*
CC1(C)OC(=O)C(=Cc2ccc(-c3ccc(S(N)(=O)=O)cc3)o2)C(=O)O1	-18%	?	50µM*	4%	?	?	/	WRN helicase inh-2=?;TO displacement=-10%;BLM counter=?
O=C(Nc1ccccc1)N(Cc1cccs1)c1ccc(F)cc1	-7%	/	-16%	6%	19%	0%	/
O=c1cc(-c2ccc(Cl)c(Cl)c2)[nH][nH]1	-5%	-1%	-11%	6%	-10%	-7%	/
NC(=O)CC(NC(=O)Cc1ccc(Cl)cc1)c1ccc(NCCCN2CCCC2=O)c([N+](=O)[O-])c1 (stereo unspecified)	5%	-2%	-10%	1%	4%	9%	/
CC1CCCCN1C(=O)c1cnn2c1NC(=C1CC1)C=C2C(F)F (stereo unspecified)	-15%	/	/	/	-20%	-21%	/
COc1ccc([C@@H]2C=C(C(=O)O)O[C@H](OCCCCO)C2)cc1	14%	3%	-19%	15%	24%	-4%	/
O=C(OCC(=O)N1CCc2ccccc21)c1ccc([N+](=O)[O-])o1	?	14%	?	/	?	-11%	8.5*
COc1ccc(NC(=O)COC(=O)c2ccc([N+](=O)[O-])o2)cc1Cl	?	-2%[57.1 µM]	-4%	5%	-2%	-12%	21*
COc1ccc(-c2ccc(CCC(=O)O)n2NC(N)=O)cc1	2%	-5%	-4%	6%	2%	-9%	/
CCN(CC)CCCNc1nc2ccccc2c2nc(-c3ccncc3)nn12	45µM*	-2%[11.6 µM]	20%	35µM*	?	?	21*
CCN(CC)c1ccc(C=C2SC(=S)NC2=O)cc1	-29%	50µM*	?	/	?	?	?
CN1CCCC1CCNc1ncnc2ccc(-c3ccc4c(c3)OCO4)cc12 (stereo unspecified)	/	/	/	/	/	/	48*
O=c1c2ccccc2nc2sc(Nc3ccc4c(c3)CNC4)nn12	/	/	/	/	/	/	38*
Cc1ccc(-c2nnc(Nc3cccc(O)c3)c3ccccc23)cc1S(=O)(=O)NCCO	-21%	-11%	?	1%	17%	-24%	/
Cc1cccc(NC(=O)Cn2c(=O)n(Cc3ccccc3)c(=O)c3oc4ccccc4c32)c1C	0%	/	-16%	0%	40%	4%	/
Nc1ccc(Cn2ccc3c4c(N)nc(N)nc4ccc32)cc1	25µM*	16µM*	?	/	56%	-33%	43*	WRN helicase inh-2=22µM*;TO displacement=76%;BLM counter=14µM*
COCCn1c(=O)sc2ccccc2c1=O	1%	?	-2%	6%	89%	-8%	/	WRN helicase inh-2=6%;TO displacement=-4%;BLM counter=-11%
O=C(C[N+]12CCCc3cccc(c31)CCC2)c1ccc(Cl)c2ccccc12	13%	/	/	/	29%	-13%	/
COc1ccc([N+](=O)[O-])c(S(=O)(=O)c2ccccc2)n1	2%	32µM*	-6%	21%	14µM*	1%	/	WRN helicase inh-2=?;TO displacement=-8%;BLM counter=-19%
SMILES	FEN1 inh-1	WRN helicase inh-1	POLH inh	POLB inh	POLI inh	POLK inh	FEN1 inh-2	others
CCOCCCN(Cc1ccco1)C(=O)c1cc2c(s1)-c1c(C)cccc1OC2	-17%	/	-19%	-2%	13%	-6%	/
Cc1cc(N2CCOCC2)c2c(N)cc(C)c(C)c2n1	-9%	-3%	-3%	0%	7%	-2%	/
COc1ccccc1NC(=O)C(=O)N/N=C/c1cccs1	32µM*	-17%	?	?	-40%	-25%	30*
O=C(Nc1cc(Cl)cc(Cl)c1)c1cnn2c1NC(=C1CC1)C=C2C(F)F	-4%	/	/	/	23%	3%	/
Cc1ccc(C(=O)Nc2ccc(S(=O)(=O)Nc3onc(C)c3C)cc2)cc1	-4%	/	/	5%	4%	-17%	/
C[C@H](NC(=O)Cc1cc(F)cc(F)c1)C(=O)N[C@@H](C(=O)OC(C)(C)C)c1ccccc1	/	/	/	/	/	17%[60.1 µM]	/
